Results as given in PubChem BioAssay (EPA / NIEHS).
Several values for one entry are separate records, joined by “and”; a condition that tells them apart may be missing. Identical values can stand only once. A structure can be active in one record and inactive in another. Activity calls are given as the source filed them. Rule for the calls: active = hit-call score of the fitted dose curve at least 0.9, where 1 is the maximum; inactive = score below 0.9.

Key:
KRT18 (gene 3875) = assay: BSK_BE3C_Keratin818: BioMAP Diversity Plus: BE3C Assay for Keratin 818 Biomarker Activity (AID 2284282); details: primary human bronchial epithelial cells
Summary of the method: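 Chemicals are added to human lung bronchial epithelial primary cells (BE3C system) and incubated 24 h. Keratin 8/18 is then measured by ELISA, with parallel SRB total-protein staining gauging overt cytotoxicity.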

[1] = read-out: Matrix Metallopeptidase 9 (MMP9), MMP9 (gene 4318); assay: BSK_BE3C_MMP9: BioMAP Diversity Plus: BE3C Assay for Matrix Metallopeptidase 9 (MMP9) Biomarker Activity (AID 2284283); details: primary human bronchial epithelial cells
Summary of the method: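 Cells were dosed, incubated 24 h, then assayed for MMP-9 by ELISA; activity was fitted upward against DMSO. The system used human lung primary bronchial epithelial cells, with SRB total-protein staining run alongside for cytotoxicity.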

[2] = read-out: Plasminogen activator inhibitor-1 (PAI1), SERPINE1 (gene 5054); assay: BSK_CASM3C_PAI1: BioMAP Diversity Plus: CASM3C Assay for Plasminogen activator inhibitor-1 (PAI1) Biomarker Activity (AID 2284284); details: primary human coronary artery smooth muscle cells;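 note: PAI-1 protein level measured by ELISA 24 h after dosing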
[3] = read-out: Monocyte Chemoattractant Protein-1 (MCP1), CCL2 (gene 6347); assay: BSK_hDFCGF_MCP1: BioMAP Diversity Plus: hDFCGF Assay for Monocyte Chemoattractant Protein-1 (MCP1) Biomarker Activity (AID 2284285); details: primary human foreskin fibroblasts
Summary of the method: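 Human foreskin fibroblasts (hDFCGF system) were exposed to compound and secreted MCP-1 was measured by ELISA after 24 hours. Activity was fitted relative to DMSO. Cytotoxicity was checked by SRB total-protein staining in parallel cultures.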

[4] = read-out: Vascular cell adhesion molecule 1 (VCAM1), VCAM1 (gene 7412); assay: BSK_IMphg_VCAM1: BioMAP Diversity Plus: IMphg Assay for Vascular cell adhesion molecule 1 (VCAM1) Biomarker Activity (AID 2284286); details: primary human endothelial cells with macrophages
Summary of the method: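 Human venular endothelial cells co-cultured with macrophages; VCAM-1 quantified by ELISA 24 h after dosing, fitted in the positive direction against DMSO. Cytotoxicity was checked in parallel cultures by SRB total-protein staining (0.1% SRB after 10% TCA fixation, 560 nm).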

[5] = read-out: Intercellular Adhesion Molecule 1 (ICAM1), ICAM1 (gene 3383); assay: BSK_hDFCGF_ICAM1: BioMAP Diversity Plus: hDFCGF Assay for Intercellular Adhesion Molecule 1 (ICAM1) Biomarker Activity (AID 2284287); details: primary human foreskin fibroblasts
Summary of the method: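 Primary human foreskin fibroblasts (hDFCGF system) dosed with chemical; ICAM-1 quantified by ELISA at 24 h relative to DMSO. Parallel SRB total-protein staining to assess overt cytotoxicity.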

CD40, CD40 (gene 958) = assay: BSK_IMphg_CD40: BioMAP Diversity Plus: IMphg Assay for CD40 Biomarker Activity (AID 2284288); details: primary human endothelial cells with macrophages
Summary of the method: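 Venular endothelial cells co-cultured with macrophages (human primary), CD40 measured by ELISA 24 h after dosing. Positive-direction fit vs DMSO baseline; cytotoxicity tracked by SRB total-protein staining in parallel cultures.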

[6] = read-out: TIMP metallopeptidase inhibitor 2 (TIMP2), TIMP2 (gene 7077); assay: BSK_hDFCGF_TIMP2: BioMAP Diversity Plus: hDFCGF Assay for TIMP metallopeptidase inhibitor 2 (TIMP2) Biomarker Activity (AID 2284289); details: primary human foreskin fibroblasts
Summary of the method: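 Primary human foreskin fibroblasts in the hDFCGF system, dosed for 24 h; TIMP-2 level measured by ELISA, fitted in the positive direction against DMSO; cytotoxicity checked in parallel by sulforhodamine B total protein staining.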

[7] = read-out: Interleukin-1 alpha (IL1a), IL1A (gene 3552); assay: BSK_IMphg_IL1a: BioMAP Diversity Plus: IMphg Assay for Interleukin-1 alpha (IL1a) Biomarker Activity (AID 2284290); details: primary human endothelial cells with macrophages
Summary of the method: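 Human venular endothelial cells co-cultured with macrophages, IMphg system. IL-1α is measured by ELISA 24 h after dosing and fitted in the positive direction against DMSO. Cytotoxicity is assessed by SRB staining of parallel cultures.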

[8] = read-out: E-selectin (Homo sapiens) (UniProt P16581); assay: BSK_IMphg_ESelectin: BioMAP Diversity Plus: IMphg Assay for Eselectin Biomarker Activity (AID 2284291); details: primary human endothelial cells with macrophages
Summary of the method: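 Human venular endothelial cell–macrophage co-culture, E-selectin measured by ELISA 24 h after chemical dosing. Signal fitted in the positive direction against DMSO as negative control and baseline.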

Measured: AC50

Sequence of E-selectin (Homo sapiens) (P16581 whole entry, looked up): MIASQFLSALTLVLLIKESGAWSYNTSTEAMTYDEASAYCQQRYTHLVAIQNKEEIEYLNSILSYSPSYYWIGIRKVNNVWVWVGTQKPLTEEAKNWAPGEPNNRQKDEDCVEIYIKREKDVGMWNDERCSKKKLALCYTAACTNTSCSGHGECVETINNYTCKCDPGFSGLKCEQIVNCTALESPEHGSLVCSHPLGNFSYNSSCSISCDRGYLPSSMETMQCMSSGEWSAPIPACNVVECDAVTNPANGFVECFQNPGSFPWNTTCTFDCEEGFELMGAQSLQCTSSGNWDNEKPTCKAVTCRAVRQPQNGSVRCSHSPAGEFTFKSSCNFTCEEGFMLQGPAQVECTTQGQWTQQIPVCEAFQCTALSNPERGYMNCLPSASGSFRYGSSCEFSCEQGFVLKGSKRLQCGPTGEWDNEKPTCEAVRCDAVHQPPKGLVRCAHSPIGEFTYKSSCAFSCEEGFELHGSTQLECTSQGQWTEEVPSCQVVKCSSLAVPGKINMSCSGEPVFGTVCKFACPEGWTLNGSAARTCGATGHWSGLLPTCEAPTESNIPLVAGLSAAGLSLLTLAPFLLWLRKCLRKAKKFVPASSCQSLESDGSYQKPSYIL

O=C(O)C(F)(F)C(F)(F)C(F)(F)C(F)(F)C(F)(F)C(F)(F)C(F)(F)F
inactive: all assays above

O=S(=O)(O)C(F)(F)C(F)(F)C(F)(F)C(F)(F)C(F)(F)C(F)(F)C(F)(F)C(F)(F)F
active: [1] 17.7 µM [middle of 4 runs] | [6] 30 µM and 8.71 µM | [8] 30 µM and 38.2 µM
inactive: KRT18 (gene 3875) | [2] | [3] | [4] | [5] | CD40, CD40 (gene 958) | [6] | [7]
